Assay results: PubChem BioAssay (EPA / NIEHS)
Several values for one entry are separate records, joined by “and”; a condition that tells them apart may be missing. Equal values may be shown once. Inconclusive results are not listed. Some compounds were tested as several samples or in several runs, with calls that do not always agree. Activity calls are given as the source filed them. How the source made its calls: active means hit-call score of the fitted dose curve at least 0.9, where 1 is the maximum; inconclusive means response in the unintended direction; inactive means score below 0.9.

How the values were obtained:
[1] = molecular target: human Thromboxane A2 Receptor (TXA2), TBXA2R (gene 6915) (UniProt P21731); assay: NVS_GPCR_hTXA2: NovaScreen (NVS) G Protein-Coupled Receptor Assay for human Thromboxane A2 Receptor (TXA2) (AID 2283282);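 further: actives reduce bound radioligand signal relative to DMSO baseline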
Sequence of human Thromboxane A2 Receptor (TXA2), TBXA2R (gene 6915) (P21731 whole entry, looked up): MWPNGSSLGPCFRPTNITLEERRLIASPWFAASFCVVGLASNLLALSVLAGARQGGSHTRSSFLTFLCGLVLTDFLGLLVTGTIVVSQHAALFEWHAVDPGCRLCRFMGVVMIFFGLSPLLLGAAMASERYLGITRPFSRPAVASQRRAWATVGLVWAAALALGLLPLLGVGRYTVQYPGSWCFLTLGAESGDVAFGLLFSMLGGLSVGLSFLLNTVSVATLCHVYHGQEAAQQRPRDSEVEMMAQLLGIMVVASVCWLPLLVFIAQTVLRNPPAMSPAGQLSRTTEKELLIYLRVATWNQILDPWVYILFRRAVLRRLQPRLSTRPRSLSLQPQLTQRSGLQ
How it was run: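 Human platelet membranes tested for radioligand displacement by filtration and scintillation counting 1 h post-dose. Screened in duplicate at 25 uM; activity fitted as signal loss relative to DMSO.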

[2] = molecular target: Muscarinic acetylcholine receptor M2 (Homo sapiens) (UniProt P08172); assay: NVS_GPCR_hM2: NovaScreen (NVS) G Protein-Coupled Receptor Assay for human Muscarinic, M2 Receptor (AID 2283273)
Sequence of Muscarinic acetylcholine receptor M2 (Homo sapiens) (P08172 whole entry, looked up): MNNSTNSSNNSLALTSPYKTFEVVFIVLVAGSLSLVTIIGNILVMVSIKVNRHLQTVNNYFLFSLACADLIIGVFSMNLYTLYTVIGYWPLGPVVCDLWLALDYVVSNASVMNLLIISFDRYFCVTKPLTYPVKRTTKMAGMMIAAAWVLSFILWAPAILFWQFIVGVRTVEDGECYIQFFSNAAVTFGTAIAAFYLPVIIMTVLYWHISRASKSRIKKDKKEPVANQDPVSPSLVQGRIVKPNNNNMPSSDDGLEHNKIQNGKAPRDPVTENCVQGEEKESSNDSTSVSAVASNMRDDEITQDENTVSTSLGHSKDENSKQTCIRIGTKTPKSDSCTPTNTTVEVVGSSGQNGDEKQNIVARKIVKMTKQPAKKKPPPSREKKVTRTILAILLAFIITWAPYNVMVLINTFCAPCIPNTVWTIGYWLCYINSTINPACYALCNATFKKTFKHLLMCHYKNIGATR
How it was run: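 CHO-expressed human M2 receptor preparation, competitive displacement of a radioligand read by filter-based scintillation counting after 1 h. Single 25 uM duplicate screen, then concentration-response follow-up of actives; DMSO baseline.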

[3] = molecular target: human Leukotriene B4 Receptor 1 (LTB4-BLT1), LTB4R (gene 1241) (UniProt Q15722); assay: NVS_GPCR_hLTB4_BLT1: NovaScreen (NVS) G Protein-Coupled Receptor Assay for human Leukotriene B4 Receptor 1 (LTB4-BLT1) (AID 2283271)
Sequence of human Leukotriene B4 Receptor 1 (LTB4-BLT1), LTB4R (gene 1241) (Q15722 whole entry, looked up): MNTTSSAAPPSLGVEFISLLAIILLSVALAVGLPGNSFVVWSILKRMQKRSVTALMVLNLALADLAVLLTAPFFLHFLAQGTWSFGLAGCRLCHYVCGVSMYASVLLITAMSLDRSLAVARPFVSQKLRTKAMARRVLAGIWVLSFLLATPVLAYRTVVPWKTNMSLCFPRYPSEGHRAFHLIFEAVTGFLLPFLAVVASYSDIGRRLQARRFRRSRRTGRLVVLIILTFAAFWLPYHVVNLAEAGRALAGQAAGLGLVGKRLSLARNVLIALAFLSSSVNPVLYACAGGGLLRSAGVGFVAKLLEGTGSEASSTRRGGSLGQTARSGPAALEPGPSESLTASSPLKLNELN
Description: NVS_GPCR_hLTB4_BLT1 is a biochemical, single-readout assay that uses extracted gene-proteins from Human neutrophils in a cell-free assay. Measurements were taken 1 hour after chemical dosing in a 48-well plate.NVS_GPCR_hLTB4_BLT1 is one of one assay component(s) measured or calculated from the NVS_GPCR_hLTB4_BLT1 assay. It is designed to make measurements of radioligand binding, a form of binding reporter, as detected with scintillation counting signals by Filter-based radiodetection technology.Data from the assay component NVS_GPCR_hLTB4_BLT1 was analyzed into 1 assay endpoint. This assay endpoint, NVS_GPCR_hLTB4_BLT1, was analyzed in the positive analysis fitting direction relative to DMSO as the negative control and baseline of activity. Using a type of binding reporter, loss-of-signal activity can be used to understand changes in the binding as they relate to the gene LTB4R. Furthermore, this assay endpoint can be referred to as a primary readout, because the performed assay has only produced 1 assay endpoint. To generalize the intended target to other relatable targets, this assay endpoint is annotated to the gpcr intended target family, where the subfamily is rhodopsin-like receptor. […]

[4] = molecular target: human Muscarinic, M4 Receptor, CHRM4 (gene 1132) (UniProt P08173); assay: NVS_GPCR_hM4: NovaScreen (NVS) G Protein-Coupled Receptor Assay for human Muscarinic, M4 Receptor (AID 2283274)
Sequence of human Muscarinic, M4 Receptor, CHRM4 (gene 1132) (P08173 whole entry, looked up): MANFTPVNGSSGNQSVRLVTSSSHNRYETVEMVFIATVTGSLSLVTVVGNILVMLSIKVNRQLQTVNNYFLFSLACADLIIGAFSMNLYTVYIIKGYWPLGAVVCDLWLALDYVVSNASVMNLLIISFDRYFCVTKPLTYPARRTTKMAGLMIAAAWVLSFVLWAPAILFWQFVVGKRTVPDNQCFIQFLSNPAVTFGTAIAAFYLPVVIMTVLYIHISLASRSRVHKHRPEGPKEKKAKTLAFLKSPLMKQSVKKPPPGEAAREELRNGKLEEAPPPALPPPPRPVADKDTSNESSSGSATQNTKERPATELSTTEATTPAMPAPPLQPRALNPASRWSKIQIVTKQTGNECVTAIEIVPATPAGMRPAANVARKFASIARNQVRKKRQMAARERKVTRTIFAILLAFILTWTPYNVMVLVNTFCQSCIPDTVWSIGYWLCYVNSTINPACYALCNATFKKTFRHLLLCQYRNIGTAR
Description: (§1) NVS_GPCR_hM4 is a biochemical, single-readout assay that uses extracted gene-proteins from CHO in a cell-free assay. Measurements were taken 1 hour after chemical dosing in a 96-well plate.NVS_GPCR_hM4 is one of one assay component(s) measured or calculated from the NVS_GPCR_hM4 assay. It is designed to make measurements of radioligand binding, a form of binding reporter, as detected with scintillation counting signals by Filter-based radiodetection technology.Data from the assay component NVS_GPCR_hM4 was analyzed into 1 assay endpoint. This assay endpoint, NVS_GPCR_hM4, was analyzed in the positive analysis fitting direction relative to DMSO as the negative control and baseline of activity. Using a type of binding reporter, loss-of-signal activity can be used to understand changes in the binding as they relate to the gene CHRM4. Furthermore, this assay endpoint can be referred to as a primary readout, because the performed assay has only produced 1 assay endpoint. To generalize the intended target to other relatable targets, this assay endpoint is annotated to the gpcr intended target family, where the subfamily is rhodopsin-like receptor.
Binding assays used specific radioligands (tritiated, iodinated) with non-radioactive competitive displacement ligands in agonist or antagonist protocols (as indicated) and various reference compounds and inhibitors to titrate specific binding to receptors and transporters. Most enzyme assays (CYPs, kinases, phosphatases, proteases, HDACs) used recombinant protein and specific substrates (fluorescence mostly, some colorimetric and radioactive) and inhibitors, followed by a biochemical separation of substrate and product. All assays for the biochemical HTS were initially run in duplicate at a single concentration (10 uM for CYP450 assays and 25 uM for all others). […] Each assay was run with positive and negative controls, and concurrent controls on every plate. […]

[5] = molecular target: Muscarinic acetylcholine receptor M5 (Homo sapiens) (UniProt P08912); assay: NVS_GPCR_hM5: NovaScreen (NVS) G Protein-Coupled Receptor Assay for human Muscarinic, M5 Receptor (AID 2283275)
Sequence of Muscarinic acetylcholine receptor M5 (Homo sapiens) (P08912 whole entry, looked up): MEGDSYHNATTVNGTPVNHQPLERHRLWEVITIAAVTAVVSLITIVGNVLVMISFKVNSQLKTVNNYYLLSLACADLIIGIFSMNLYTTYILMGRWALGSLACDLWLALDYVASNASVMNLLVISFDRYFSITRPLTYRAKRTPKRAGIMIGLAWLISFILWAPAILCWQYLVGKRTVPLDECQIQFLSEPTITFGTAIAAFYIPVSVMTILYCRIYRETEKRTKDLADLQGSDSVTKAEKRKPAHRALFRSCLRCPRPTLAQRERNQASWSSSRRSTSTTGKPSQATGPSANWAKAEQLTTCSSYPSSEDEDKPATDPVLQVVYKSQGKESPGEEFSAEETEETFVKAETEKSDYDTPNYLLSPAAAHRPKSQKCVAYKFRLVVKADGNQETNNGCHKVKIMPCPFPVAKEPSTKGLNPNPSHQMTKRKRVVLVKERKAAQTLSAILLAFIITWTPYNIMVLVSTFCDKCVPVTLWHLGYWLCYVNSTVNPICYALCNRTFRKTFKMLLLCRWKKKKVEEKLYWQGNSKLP
How it was run: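 Chemicals passing a primary duplicate screen at 25 uM were run as singleton concentration series, maximum 50 uM. Displacement of a specific radioligand from CHO-extracted receptor was read by filter scintillation after 1 h, relative to DMSO.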

[6] = molecular target: human Neurokinin, NK2 Receptor, TACR2 (gene 6865) (UniProt P21452); assay: NVS_GPCR_hNK2: NovaScreen (NVS) G Protein-Coupled Receptor Assay for human Neurokinin, NK2 Receptor (AID 2283278);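 further: actives reduce bound radioligand signal relative to DMSO baseline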
Sequence of human Neurokinin, NK2 Receptor, TACR2 (gene 6865) (P21452 whole entry, looked up): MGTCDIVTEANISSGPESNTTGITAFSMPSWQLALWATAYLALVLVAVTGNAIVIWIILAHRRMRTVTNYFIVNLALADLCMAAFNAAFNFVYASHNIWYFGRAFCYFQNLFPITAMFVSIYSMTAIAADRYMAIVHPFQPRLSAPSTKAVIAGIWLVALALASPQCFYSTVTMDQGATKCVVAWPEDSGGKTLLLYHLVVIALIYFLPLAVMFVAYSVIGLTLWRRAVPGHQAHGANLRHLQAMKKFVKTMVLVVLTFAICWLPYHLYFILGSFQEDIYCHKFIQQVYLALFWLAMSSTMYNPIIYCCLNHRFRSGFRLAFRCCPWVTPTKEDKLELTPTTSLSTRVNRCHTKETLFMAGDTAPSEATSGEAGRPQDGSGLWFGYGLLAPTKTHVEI
How it was run: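 Radioligand binding on membranes from CHO cells expressing receptor, filter-based scintillation read 4 h after dosing. Initial duplicate screen at 25 uM, actives in concentration series; loss of signal versus DMSO.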

[7] = molecular target: human Opioid Receptor Delta 1 (Opiate D1), OPRD1 (gene 4985) (UniProt P41143); assay: NVS_GPCR_hOpiate_D1: NovaScreen (NVS) G Protein-Coupled Receptor Assay for human Opioid Receptor Delta 1 (Opiate D1) (AID 2283280)
Sequence of human Opioid Receptor Delta 1 (Opiate D1), OPRD1 (gene 4985) (P41143 whole entry, looked up): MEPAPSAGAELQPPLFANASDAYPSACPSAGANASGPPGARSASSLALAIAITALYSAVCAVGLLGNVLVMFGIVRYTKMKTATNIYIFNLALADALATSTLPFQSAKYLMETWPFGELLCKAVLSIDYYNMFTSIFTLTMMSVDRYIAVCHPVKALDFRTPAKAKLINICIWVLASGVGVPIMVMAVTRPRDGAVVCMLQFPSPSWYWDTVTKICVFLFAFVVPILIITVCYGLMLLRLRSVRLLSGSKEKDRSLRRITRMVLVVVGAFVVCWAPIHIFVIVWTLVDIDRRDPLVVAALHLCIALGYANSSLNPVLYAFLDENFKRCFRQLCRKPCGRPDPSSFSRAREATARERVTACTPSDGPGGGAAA
How it was run: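 Membrane preparations from CHO cells bearing the human receptor were incubated 1 h with test chemical, and bound radioligand was counted after filtration. Actives from 25 uM duplicate screening were retested in concentration-response.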

[8] = molecular target: human Neurotensin Receptor (NTS), NTSR1 (gene 4923) (UniProt P30989); assay: NVS_GPCR_hNTS: NovaScreen (NVS) G Protein-Coupled Receptor Assay for human Neurotensin Receptor (NTS) (AID 2283279)
Sequence of human Neurotensin Receptor (NTS), NTSR1 (gene 4923) (P30989 whole entry, looked up): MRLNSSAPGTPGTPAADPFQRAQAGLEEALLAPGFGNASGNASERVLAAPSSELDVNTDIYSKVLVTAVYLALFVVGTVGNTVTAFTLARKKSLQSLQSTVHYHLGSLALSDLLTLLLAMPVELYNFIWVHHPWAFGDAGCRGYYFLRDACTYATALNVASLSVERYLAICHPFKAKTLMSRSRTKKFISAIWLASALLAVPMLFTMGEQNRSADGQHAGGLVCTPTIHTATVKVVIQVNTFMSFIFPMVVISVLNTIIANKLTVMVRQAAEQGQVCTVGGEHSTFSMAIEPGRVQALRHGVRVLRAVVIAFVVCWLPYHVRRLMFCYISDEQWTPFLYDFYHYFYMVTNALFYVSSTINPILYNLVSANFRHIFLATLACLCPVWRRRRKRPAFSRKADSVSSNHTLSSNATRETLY
How it was run: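 Compounds competed with a radiolabelled ligand for binding to CHO-derived human neurotensin receptor; bound signal counted after filtration, 1 h. Screened first at a single concentration of 25 uM in duplicate, then concentration series to 50 uM maximum for actives.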

[9] = molecular target: human Purinergic Receptor P2Y, P2RY1 (gene 5028) (UniProt P47900); assay: NVS_GPCR_hPY2: NovaScreen (NVS) G Protein-Coupled Receptor Assay for human Purinergic Receptor P2Y (AID 2283281)
Sequence of human Purinergic Receptor P2Y, P2RY1 (gene 5028) (P47900 whole entry, looked up): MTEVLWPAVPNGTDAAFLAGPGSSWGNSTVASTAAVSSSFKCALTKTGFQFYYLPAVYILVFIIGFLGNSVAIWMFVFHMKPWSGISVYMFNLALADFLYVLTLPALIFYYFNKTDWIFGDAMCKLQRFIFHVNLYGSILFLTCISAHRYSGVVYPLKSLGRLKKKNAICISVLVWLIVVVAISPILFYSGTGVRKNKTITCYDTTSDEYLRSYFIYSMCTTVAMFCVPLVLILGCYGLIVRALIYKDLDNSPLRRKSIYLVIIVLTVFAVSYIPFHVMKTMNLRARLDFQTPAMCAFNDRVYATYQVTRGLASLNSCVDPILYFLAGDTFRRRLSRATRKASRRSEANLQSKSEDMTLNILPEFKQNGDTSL
How it was run: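 Filtration scintillation readout of radioligand displacement on U937 extract, measured 1 h post-dosing. Single 25 uM duplicate screen, then singleton concentration series to 50 uM for chemicals passing threshold; DMSO as baseline.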

[10] = molecular target: Muscarinic acetylcholine receptor M1 (Homo sapiens) (UniProt P11229); assay: NVS_GPCR_hM1: NovaScreen (NVS) G Protein-Coupled Receptor Assay for human Muscarinic, M1 Receptor (AID 2283270)
Sequence of Muscarinic acetylcholine receptor M1 (Homo sapiens) (P11229 whole entry, looked up): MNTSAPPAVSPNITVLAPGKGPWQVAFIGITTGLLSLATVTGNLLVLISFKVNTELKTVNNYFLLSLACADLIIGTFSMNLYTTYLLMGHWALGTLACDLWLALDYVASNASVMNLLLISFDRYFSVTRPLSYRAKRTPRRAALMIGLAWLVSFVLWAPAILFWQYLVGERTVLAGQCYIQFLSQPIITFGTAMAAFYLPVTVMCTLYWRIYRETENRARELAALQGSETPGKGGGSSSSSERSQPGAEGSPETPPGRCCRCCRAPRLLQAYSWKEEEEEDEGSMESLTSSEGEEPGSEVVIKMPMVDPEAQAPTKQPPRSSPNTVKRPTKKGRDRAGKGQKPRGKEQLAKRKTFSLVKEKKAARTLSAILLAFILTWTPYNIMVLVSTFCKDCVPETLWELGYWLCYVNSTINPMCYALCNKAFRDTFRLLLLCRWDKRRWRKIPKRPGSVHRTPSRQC
Description: as §1, with “NVS_GPCR_hM1” for “NVS_GPCR_hM4”, “plate.NVS_GPCR_hM1” for “plate.NVS_GPCR_hM4”, “NVS_GPCR_hM1,” for “NVS_GPCR_hM4,”, “Using a type of binding reporter, loss-of-signal activity can be used to understand changes in the binding as they relate to the gene CHRM4.” left out, “To generalize the intended target to other relatable targets, this assay endpoint is annotated to the gpcr intended target family, where the subfamily is rhodopsin-like receptor.” left out
Binding assays used specific radioligands (tritiated, iodinated) with non-radioactive competitive displacement ligands in agonist or antagonist protocols (as indicated) and various reference compounds and inhibitors to titrate specific binding to receptors and transporters. Most enzyme assays (CYPs, kinases, phosphatases, proteases, HDACs) used recombinant protein and specific substrates (fluorescence mostly, some colorimetric and radioactive) and inhibitors, followed by a biochemical separation of substrate and product. […]

In the case of `C[C@]12CC[C@@H]3c4ccc(O)cc4CC[C@H]3[C@@H]1C[C@@H](O)[C@@H]2O`, the outcome [1] is reported as “inactive”.
For `CC[N+](CC)(CC)Cc1ccccc1`, the AC50 [2] was 21.5 µM (active).
In the case of `N=C(N)c1ccc(OCCCCCOc2ccc(C(=N)N)cc2)cc1`, the outcome [3] is reported as “inactive”, the AC50 [4] is reported as 2.83 µM (active) and the AC50 [5] is reported as 8.19 µM (active). The outcome [6] was “inactive” and the AC50 [7] was 8.49 µM (active).
With `C=Cc1ccc(O)c(OC)c1` the outcome [1] was “inactive”.
For `NS(=O)(=O)O`, the outcome [1] was “inactive”.
For `O=C(CCCN1CCC(O)(c2ccc(Cl)cc2)CC1)c1ccc(F)cc1`, the outcome [6] was “inactive”.
`OCC(CO)(CBr)CBr` was tested, and the outcome [1] was “inactive”.
`CCCCCCCC(OC)OC` was tested, and the AC50 [1] was 0.0748 µM (active).
With `CC1=NN(c2ccccc2)C(=O)C1` the outcome [1] was “inactive”.
`O=C1OC2(c3ccccc31)c1cc(I)c(O)c(I)c1Oc1c2cc(I)c(O)c1I` was tested, and the AC50 [6] was 1.78 µM (active) and the AC50 [1] was 1.24 µM (active).
With `CN(C)c1ccc(C(=C2C=CC(=[N+](C)C)C=C2)c2ccccc2)cc1` the AC50 [2] was 4.03 µM (active) and 2.32 µM (active), the AC50 [6] was 5.94 µM (active) and 1.63 µM (active) and the AC50 [1] was 12.5 µM (active). The outcome [1] was “inactive”.
For `CC(O)COc1ccccc1` (stereo not drawn), the outcome [1] was “inactive”.
`CCCCc1oc2ccccc2c1C(=O)c1cc(I)c(OCCN(CC)CC)c(I)c1` was tested, and the AC50 [4] was 4.41 µM (active), the AC50 [5] was 4.86 µM (active) and the AC50 [6] was 11.4 µM (active). For the same molecule, the AC50 [8] was 7.41 µM (active).
For `Clc1ccc(Nc2nnc(Cc3ccncc3)c3ccccc23)cc1`, the AC50 [6] was 3.61 µM (active) and the AC50 [1] was 0.417 µM (active).
`CCCCCc1ccc(O)cc1` was tested, and the outcome [6] was “inactive”.
`CC=O` was tested, and the outcome [1] was “inactive”.
In the case of `CCCCC=O`, the outcome [9] is reported as “inactive”.
`CC(C)(C)c1ccc(O)c(O)c1` was tested, and the AC50 [6] was 16 µM (active) and the outcome [6] was “inactive”.
For `CCCCCCCCCCCCOS(=O)(=O)O`, the AC50 [7] was 18.6 µM (active), the outcome [9] was “inactive” and the AC50 [1] was 7.92 µM (active).
With `NC(=NCCCCCCN=C(N)/N=C(\N)Nc1ccc(Cl)cc1)/N=C(\N)Nc1ccc(Cl)cc1` the AC50 [10] was 3.15 µM (active) and the AC50 [6] was 2.18 µM (active).
For `CN(Cc1cnc2nc(N)nc(N)c2n1)c1ccc(C(=O)N[C@@H](CCC(=O)O)C(=O)O)cc1`, the outcome [4] was “inactive”, the outcome [5] was “inactive” and the AC50 [6] was 2.6 µM (active). The AC50 [7] was 25 µM (active).
`CCC(=O)O` was tested, and the outcome [1] was “inactive”.
For `CCCCCCCCCCCCCCCCCC[N+](C)(C)Cc1ccccc1`, the AC50 [2] was 0.314 µM (active) and the AC50 [6] was 2.55 µM (active).
